Screens: PubChem, Johns Hopkins Ion Channel Center
KCNQ2 inh – KCNQ2 (rat) channel inhibition | B-score at 10 µM | CHO-K1 KCNQ2, FluxOR thallium flux, 20 min; stronger effect = lower value | AID 2156 | O88943 | 310,000 tested, 1.1% active;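 active means fluorescence ratio B-score at most minus 3 library SDs, with starting brightness B-score within 2 library SDs, cut at about -5.5 in these data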
Target sequence (O88943 whole entry, looked up): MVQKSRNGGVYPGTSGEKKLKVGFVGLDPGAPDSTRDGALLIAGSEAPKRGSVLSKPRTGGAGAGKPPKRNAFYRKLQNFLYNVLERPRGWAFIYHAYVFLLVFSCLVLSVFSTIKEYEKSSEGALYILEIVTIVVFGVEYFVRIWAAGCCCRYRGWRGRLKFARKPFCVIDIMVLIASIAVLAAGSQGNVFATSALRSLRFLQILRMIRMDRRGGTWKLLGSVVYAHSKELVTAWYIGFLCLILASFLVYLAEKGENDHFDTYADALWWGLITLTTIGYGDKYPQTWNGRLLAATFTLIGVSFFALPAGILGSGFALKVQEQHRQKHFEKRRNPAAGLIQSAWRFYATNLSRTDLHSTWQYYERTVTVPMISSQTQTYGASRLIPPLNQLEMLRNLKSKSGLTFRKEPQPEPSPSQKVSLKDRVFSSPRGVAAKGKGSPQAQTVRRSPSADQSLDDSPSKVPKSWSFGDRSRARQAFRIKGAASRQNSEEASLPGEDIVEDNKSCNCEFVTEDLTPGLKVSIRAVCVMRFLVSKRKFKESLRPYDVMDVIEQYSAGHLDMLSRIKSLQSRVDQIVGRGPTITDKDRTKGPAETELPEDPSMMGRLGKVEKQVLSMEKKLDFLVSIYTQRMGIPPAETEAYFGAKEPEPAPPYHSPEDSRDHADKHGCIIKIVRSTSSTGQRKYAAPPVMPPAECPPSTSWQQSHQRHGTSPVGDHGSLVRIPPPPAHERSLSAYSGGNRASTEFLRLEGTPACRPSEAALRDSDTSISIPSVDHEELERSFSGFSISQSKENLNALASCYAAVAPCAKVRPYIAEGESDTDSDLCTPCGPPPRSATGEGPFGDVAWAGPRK
KCNQ2 enhance – KCNQ2 (rat) channel potentiation; AID 2239; 310,000 tested, 0.54% active; CHO-K1 KCNQ2, FluxOR thallium flux fluorescence; stronger effect = higher value; B-score at 10 µM; O88943;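 active means fluorescence ratio B-score at least 3 SD of library B-scores, with initial fluorescence B-score within 3 of them, cut at about 5.3 in these data; same plate scores as AID 2156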;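 further: B-score of peak minus minimum over baseline fluorescence ratio after K+ and Tl+ stimulus; positive B-score means potentiation of KCNQ2 with more thallium influx and brighter signal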
Kir21 confirm – confirmation of mouse Kir2.1 potassium channel inhibitors. Tl flux remaining, % of negative control (stronger effect = lower value), % at 10 µM. shares compounds with KCNQ2 enhance. Kir2.1-expressing cells, FluxOR thallium flux fluorescence; stronger effect = lower value. 2,300 tested, 41% active;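 active means Primary-screen hit whose thallium flux fell at least 3 control SD below untreated wells in both duplicates, with normal baseline fluorescence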;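 further: 0% = blank wells without stimulus and 100% = stimulated no-compound controls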
HEK293 ctr – alters thallium flux in parental HEK293 cells, Kir2.1 counter-screen | shares compounds with KCNQ2 enhance | FluxOR thallium flux fluorescence; 0% = unstimulated blank wells | 2,300 tested, 19% active | FluxOR signal as % of negative control (100 = no effect), % at 10 µM;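 active means dye signal at least 3 control SD above or below untreated wells in both duplicates, raw fluorescence within 3, either direction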;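 further: percent is based on the flux ratio of peak minus minimum fluorescence over baseline F0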
CHO-K1 Tl ctr – counter-screen for KCNQ2 potentiators: effect in parental CHO-K1 cells; shares compounds with KCNQ2 enhance; FluxOR thallium flux fluorescence; zero = vehicle mean+3SD, 100% = vehicle-minus-blank window; 1,200 tested, 43% active; activity increase over 3SD of controls, % at 10 µM;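 active means signal rise of at least 3 SD above the untreated control mean, in both duplicate wells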;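 further: counter screen of KCNQ2 potentiator hits so any rise reflects channel-independent effects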
KCNQ1 pot spec – human KCNQ1 counter-target activity of KCNQ2 potentiators | shares compounds with KCNQ2 enhance | CHO KCNQ1 stable, FluxOR thallium flux fluorescence; beyond 3SD, as % of vehicle-control signal | activation over 3SD threshold, % at 10 µM | 1,200 tested, 28% active | AID 2283;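 active means fluorescence ratio rise of at least 3 SD of vehicle wells above their mean, in both replicate wells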;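 further: 0% = vehicle mean plus 3 SD and 100% = vehicle minus unstimulated blank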
KCNQ2 pot conf – confirmation of rat KCNQ2 potassium channel potentiators | potentiation, less the hit threshold, % at 10 µM | shares compounds with KCNQ2 enhance | CHO-KCNQ2 cells, FluxOR thallium flux fluorescence | 1,200 tested, 68% active;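 active means fluorescence ratio rising 3 SD or more over the vehicle control mean in both replicates, plus primary screen hit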;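 further: peak minus minimum thallium fluorescence divided by baseline after K/Tl stimulus; 0% = vehicle mean plus 3 SD and 100% = vehicle minus unstimulated blank difference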
Kir2-1 sel – tests whether KCNQ2 potentiators also affect mouse Kir2.1 | HEK293 Kir2.1, FluxOR thallium flux fluorescence | shares compounds with KCNQ2 enhance | 1,200 tested, 2% active | activity over 3SD threshold, % at 10 µM;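 active means fluorescence ratio rise of at least 3 SD above the vehicle-control mean, seen in both replicates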;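 further: 0% = vehicle mean plus 3 SD and 100% = vehicle minus no-stimulus blank window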
KCNQ2 W236L MoA – potentiates the retigabine-insensitive rat KCNQ2 W236L mutant channel; shares compounds with KCNQ2 enhance; CHO KCNQ2-W236L, automated patch clamp current; current increase over 3SD of negative controls (%), stronger effect = higher value, % at 25 µM; 940 tested, 10% active;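 active means current increase at least 3 SD of the untreated controls above them in both duplicate recordings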
The depositor's hits bear a star; i = inactive; . = no result given. The list is not random: actives were taken first. Their share in the collection is about 1.6%.

SMILES	KCNQ2 inh	KCNQ2 enhance	Kir21 confirm	HEK293 ctr	others
COc1ccccc1CNC(=O)C1=C(C)C(=O)OC12CCC(C)CC2 (configuration not stated)	i	.	.	.
COc1ccc(C(=O)NNC(=O)C(=O)Nc2cccc3ccccc23)cc1	i	10*	i	156%*	CHO-K1 Tl ctr=2.3*;KCNQ1 pot spec=-20;KCNQ2 pot conf=-2;Kir2-1 sel=-23;KCNQ2 W236L MoA=i
CC(=O)Nc1c2c(nn1-c1ccccc1)CSC2	i	0.7	.	.
Cc1ccc2c(CN3CCCCC3C)cc(=O)oc2c1C (configuration not stated)	i	24*	i	i	CHO-K1 Tl ctr=-3;KCNQ1 pot spec=-18;KCNQ2 pot conf=-27;Kir2-1 sel=-32
COc1ccc(CCNC(=O)CCCCCN2C(=O)[C@@H]3Cc4ccccc4CN3C2=O)cc1OC	i	.	.	.
CC(C)c1ccc(C(C)NC(=S)NC2CCCCC2)cc1 (configuration not stated)	i	16*	i	i	CHO-K1 Tl ctr=-3;KCNQ1 pot spec=-20;KCNQ2 pot conf=39*;Kir2-1 sel=-42;KCNQ2 W236L MoA=i
Cc1sc2ncn(CC(=O)N3CCOCC3)c(=O)c2c1-c1ccccc1	i	1.6	.	.
CCOc1cccc(CNCc2cccnc2)c1OCc1ccccc1	i	1.3	45%*	i
Cc1cc(C)c(C)c(S(=O)(=O)NCc2ccc(C(=O)N3CCOCC3)cc2)c1C	i	0.91	.	.
O[C@@H](c1cc(C(F)(F)F)nc2c(C(F)(F)F)cccc12)[C@H]1CCCCN1	i	0.92	.	.
N/C(=N\OC(=O)Cc1ccc(-c2ccccc2)cc1)c1ccncc1	i	.	.	.
CC(C)(C)OC(=O)N1CCC[C@H]1c1nnc(SCc2cccc(Cl)c2)o1	i	.	54%*	i
Cc1ccc(NC(=O)C2CCCC2)c(Br)c1	i	4.5	.	.
Cc1cc2[nH]c3c(c[n+](C)c4ccccc34)c2cc1C	i	.	i	i
NS(=O)(=O)c1cc2c(cc1Cl)NC(c1ccccc1OCC(=O)O)NS2(=O)=O (configuration not stated)	i	0.84	.	.
O=C(CSc1ccc(Cl)cc1)N1N=CCC1c1ccccc1 (configuration not stated)	i	.	66%*	i
CC(=O)c1ccc(NC(=O)c2ccc3nc(-c4ccco4)c(-c4ccco4)nc3c2)cc1	i	.	.	.
Cc1c(C(N)=O)c(-c2ccccc2)nn1-c1ccccc1	i	0.5	.	.
Cc1ccc(N(C)S(=O)(=O)c2c[nH]c3ccc([N+](=O)[O-])cc23)cc1	i	2.6	.	.
Cc1noc(C)c1COC(=O)CCOc1ccccc1	i	1.1	.	.
Cn1nc(C(F)(F)F)c(/C=N/OC(=O)c2ccccc2)c1Cl	i	.	.	.
CCCCN(C(=O)c1oc2ccc(OCC)cc2c1C)c1c(N)n(CCCC)c(=O)[nH]c1=O	i	.	.	.
CCOC(=O)C1CSC(CC(=O)Nc2ccc(OC(F)(F)F)cc2)C(=O)N1 (configuration not stated)	i	.	.	.
CCCCN1CCCC1CNC(=O)c1cc(C#N)c2ccccc2c1OC (configuration not stated)	i	0.8	.	.
Cn1c(SCC(=O)Nc2nccs2)nnc1-c1ccco1	i	.	.	.
SMILES	KCNQ2 inh	KCNQ2 enhance	Kir21 confirm	HEK293 ctr	others
CC(NC(=O)C1CCN(S(=O)(=O)c2ccc(Br)s2)CC1)c1ccccc1 (configuration not stated)	i	6.8*	i	i	CHO-K1 Tl ctr=5.4*;KCNQ1 pot spec=-19;KCNQ2 pot conf=14*;Kir2-1 sel=-25;KCNQ2 W236L MoA=i
CC(=O)NNc1nc(-c2ccccc2)c2cc(Br)ccc2n1	i	.	.	.
NCC12CC3CC(C1)CC(c1ccc(Br)cc1)(C3)C2	i	.	34%*	i
CCn1nc(NC(=O)C(C)(C)C)c2cc3cccc(C)c3nc21	i	8.5*	i	i	CHO-K1 Tl ctr=20*;KCNQ1 pot spec=3.4*;KCNQ2 pot conf=-81;Kir2-1 sel=-31;KCNQ2 W236L MoA=i
COc1ccc2c(c1)C(C)CC(C)(C)N2C(=O)Nc1ccccc1 (configuration not stated)	i	.	.	.
Cc1ccc(CC(=O)O/N=C(\N)Cc2ccc([N+](=O)[O-])cc2)cc1	i	.	.	.
CN(C)S(=O)(=O)c1cccc(NC(=O)CN2C(=O)NC(CCc3ccccc3)C2=O)c1 (configuration not stated)	i	1.1	.	.
COc1cccc(N=Nc2c(N)[nH]n3c(=O)cc(-c4ccccc4)nc23)c1	i	5.9*	i	i	CHO-K1 Tl ctr=-7;KCNQ1 pot spec=-19;KCNQ2 pot conf=-9;Kir2-1 sel=-24
CSCCC(NC(=O)c1ccc(Cl)cc1)C(=O)OCC(=O)N1CCCC1=O (configuration not stated)	i	8.8*	i	i	CHO-K1 Tl ctr=-8;KCNQ1 pot spec=-6;KCNQ2 pot conf=18*;Kir2-1 sel=-35;KCNQ2 W236L MoA=26%*
CCOP(=O)(OCC)c1nc(-c2cccc([N+](=O)[O-])c2)oc1N1CCCCC1	i	.	.	.
N#C/C(=C\C=C\c1ccccc1)C(=O)NCc1cccnc1	i	1.2	.	.
Cc1cc(C)c(NC(=O)C2C3/C=C\CCCCC32)c(C)c1 (configuration not stated)	i	12*	i	i	CHO-K1 Tl ctr=-15;KCNQ1 pot spec=-20;KCNQ2 pot conf=56*;Kir2-1 sel=-28;KCNQ2 W236L MoA=i
CCOC(=O)c1cccc(Nc2ncnc3ccc(C)cc23)c1	i	1.7	52%*	i
CN(CCc1ccccc1)C(=O)c1cc(COc2ccc(F)cc2Cl)on1	i	.	.	.
COc1ccc(NC(=O)CC23CC4CC(CC(Br)(C4)C2)C3)c(OC)c1	i	16*	i	i	CHO-K1 Tl ctr=-1;KCNQ1 pot spec=2.8*;KCNQ2 pot conf=72*;Kir2-1 sel=-30;KCNQ2 W236L MoA=i
CNCc1ccccc1Sc1ccc(O)c(O)c1	i	.	39%*	i
COc1ccccc1CN1CC(C(=O)NCCc2ncccc2C)CCC1=O (configuration not stated)	i	0.16	.	.
COC(=O)CCC(=O)Nc1cccc2ccccc12	i	0.28	.	.
CC(=O)NC(Cc1c[nH]c2ccccc12)C(=O)OCC(=O)Nc1cc(C)on1 (configuration not stated)	i	0.63	.	.
CCc1cc(-c2n[nH]c(=S)n2C(C)c2ccccc2)cs1 (configuration not stated)	i	1.9	50%*	i
Oc1c(Cl)cc(Cl)cc1/C=N/c1nccs1	i	9.1*	i	i	CHO-K1 Tl ctr=-18;KCNQ1 pot spec=126*;KCNQ2 pot conf=34*;Kir2-1 sel=-22;KCNQ2 W236L MoA=14%*
O=C(Nc1nnc(-c2ccc3c(c2)CCCC3)o1)c1ccccc1	i	7.1*	i	289%*	CHO-K1 Tl ctr=-10;KCNQ1 pot spec=-14;KCNQ2 pot conf=8.6*;Kir2-1 sel=-26;KCNQ2 W236L MoA=i
Cc1cc(C(=O)NCc2ccc3c(c2)OCO3)ccc1[N+](=O)[O-]	i	3.6	.	.
Cc1ccc(-c2nnc(CCC(=O)NCC3C4CC5CC(C4)CC3C5)o2)s1 (configuration not stated)	i	0.15	.	.
